tim10-1 inh – inhibits growth of tim10-1 mutant yeast; S. cerevisiae tim10-1 ts strain growth, BacTiter-Glo, 24 h; inhibition, % at 20 µM; 330,000 compounds, 2.2% hits;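 active = inhibition of at least 40%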;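 note: mutant grown at 25 °C; 0% = DMSO wells with yeast and 100% = wells holding no yeast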
NALP1 inh – blocks the NALP1 inflammasome reconstituted in yeast | S. cerevisiae NALP1/ASC/caspase-1 growth, X-gal OD620, 72 h | inhibition, % at 10 µM | 280,000 compounds, 0.61% hits; in the data active = inhibition mostly above about 24%, no sharp cut-off; inactive = mostly below about 32%
tim23-1 inh – inhibits growth of tim23-1 mutant yeast. S. cerevisiae tim23-1 growth, BacTiter-Glo luminescence, 24 h. inhibition, % at 20 µM. 330,000 compounds, 1.3% hits. AID 463212;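 active = growth inhibition of the mutant yeast at or above 50%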;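 note: temperature-sensitive mutant grown at 25 °C; plate controls were DMSO-treated mutant yeast for no effect and medium wells lacking yeast for full effect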
NLRP3 yeast inh – blocks the NALP3 inflammasome reconstituted in yeast | 330,000 compounds, 0.39% hits | AID 2825 | Yeast reconstituted NLRP3/ASC/caspase-1, beta-gal luminescence, 24 h | inhibition, % at 10 µM;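 active = inhibition of 50% or more; inactive = inhibition below 50%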;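 note: plate controls were induced DMSO wells for no effect and uninduced yeast grown without galactose for full effect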
TIM10 inh – growth inhibitors of TIM10 yeast strain. S. cerevisiae TIM10 strain growth, BacTiter-Glo luminescence, 24 h. inhibition, % at 10 µM. 330,000 compounds, 1.4% hits. AID 463195;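 active = inhibition of 40% or more at the single tested concentration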;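 note: wild-type TIM10 isogenic control strain grown at permissive 25 °C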
NALP3 yeast conf – NALP3 inhibition confirmation in yeast | 1,300 compounds, 81% hits | shares compounds with NLRP3 yeast inh | inhibition, % at 10 µM | AID 435006 | yeast expressing human NALP3, luminescence; in the data active = inhibition above about 48%
Casp1 ASC ctr – caspase-1-ASC yeast counter-screen hit; shares compounds with NLRP3 yeast inh; yeast expressing Caspase-1-ASC, luminescence counter screen; inhibition, % at 10 µM; 1,000 compounds, 66% hits; AID 488784
NALP3 retest – yeast NALP3 inhibition, confirmed on retest. shares compounds with NLRP3 yeast inh. yeast expressing human NALP3, luminescence read-out. inhibition, % at 10 µM. 1,000 compounds, 53% hits
tim10-1 conf – tim10-1 yeast growth inhibition, confirmed; shares compounds with tim10-1 inh; S. cerevisiae tim10-1 ts strain growth, BacTiter-Glo, 24 h; inhibition, % at 20 µM; 7,400 compounds, 56% hits; AID 463213;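 active = inhibition of yeast growth at or above a set limit in either of two repeat tests at 20 µM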;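 note: tim10-1 mutant grown at permissive 25 °C to find synthetic lethal compounds; 0% = DMSO yeast wells and 100% = medium wells without yeast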
tim10 confirm – confirmation of TIM10 yeast growth inhibitors. 4,600 compounds, 63% hits. shares compounds with TIM10 inh. S. cerevisiae tim10 strain growth, BacTiter-Glo luminescence, 24 h. inhibition, % at 10 µM;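 active = inhibition of yeast growth at or above a set limit in either of two replicates at 10 µM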;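 note: this counterscreen used the strain with wild-type TIM10; 0% = yeast with DMSO and 100% = medium wells lacking yeast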
tim23-1 conf – confirmation of tim23-1 mutant yeast growth inhibitors | shares compounds with tim23-1 inh | S. cerevisiae tim23-1 growth, BacTiter-Glo luminescence, 24 h | inhibition, % at 20 µM | 4,400 compounds, 83% hits | AID 463218;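 active = inhibition above about 39% in either of two replicate wells at 20 µM, limit read from the data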;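 note: temperature-sensitive tim23-1 mutant grown at 25 °C; 0% = DMSO wells with yeast and 100% = medium wells without yeast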
An asterisk follows results filed as active. In the library only some 4.1% were active in any assay of this set; here they are far more common. Cut-off read from the data, not from the text of the source, unless noted: active = inhibition above about 50%; inactive = the rest.

For O=C(NCCC1=CCCCC1)c1c(O)nc2ccccn2c1=O the results were tim10-1 inh 51*, NALP1 inh 18, tim23-1 inh 56*, NLRP3 yeast inh 63*, TIM10 inh 31, NALP3 yeast conf 76*, Casp1 ASC ctr 52*, NALP3 retest 55*, tim10-1 conf -6 and tim23-1 conf 56*.
For O=C(NC12CC3CC(CC(C3)C1)C2)c1ccc(Br)o1 the results were tim10-1 inh 24, NALP1 inh -2, tim23-1 inh 25, NLRP3 yeast inh -3 and TIM10 inh 35.
Screening Cc1c(C)c2cccnc2c2ncccc12 returned tim10-1 inh 38, tim23-1 inh 69*, NLRP3 yeast inh 78*, TIM10 inh 57*, NALP3 yeast conf 86*, Casp1 ASC ctr 96*, NALP3 retest 86*, tim10 confirm 62* and tim23-1 conf 45*.
Cc1ccc(C(C[N+](=O)[O-])c2c(N)n(C)c(=O)n(C)c2=O)cc1 (stereo not given) was read as tim10-1 inh 36, NALP1 inh active, tim23-1 inh 54*, NLRP3 yeast inh 70*, TIM10 inh 24, NALP3 yeast conf 64*, Casp1 ASC ctr 78*, NALP3 retest 53* and tim23-1 conf 64*.
`Oc1ccc(Cl)cc1C1=NNC(c2cccs2)C1` (stereo not given) gave tim10-1 inh -12, NALP1 inh 11, tim23-1 inh 45, NLRP3 yeast inh -12 and TIM10 inh 30.
`NC(=O)C1(N2CCCCC2)CCN(S(=O)(=O)c2cc(Cl)sc2Cl)CC1` gave tim10-1 inh 2, NALP1 inh 11, tim23-1 inh 32, NLRP3 yeast inh 25 and TIM10 inh 11.
For Oc1ccc(N=Nc2ccc(Br)cc2)c(O)c1 the results were tim10-1 inh 37, NALP1 inh 23, tim23-1 inh 68*, NLRP3 yeast inh 58*, TIM10 inh 48*, NALP3 yeast conf 73*, Casp1 ASC ctr 44, NALP3 retest 36, tim10 confirm 64* and tim23-1 conf 2.
For Cc1cccc(NCc2cc(Cl)cc(Cl)c2O)n1 the results were tim10-1 inh 43*, NALP1 inh 8, tim23-1 inh 52*, NLRP3 yeast inh 53*, TIM10 inh 29, NALP3 yeast conf 51*, Casp1 ASC ctr 57*, NALP3 retest 56*, tim10-1 conf 27 and tim23-1 conf 56*.
For Nc1ccc2nc(SCc3ccccc3F)sc2c1 the results were tim10-1 inh -12, tim23-1 inh 63*, NLRP3 yeast inh 52*, TIM10 inh 6, NALP3 yeast conf 22 and tim23-1 conf 43*.
O=C(CN1CCN(S(=O)(=O)c2ccc(F)cc2)CC1)Nc1ccc2c(c1)OCCO2 was read as tim10-1 inh -2, NALP1 inh 2, tim23-1 inh 6, NLRP3 yeast inh 15 and TIM10 inh -11.
For COc1cccc(F)c1C(C[N+](=O)[O-])c1c(N)n(C)c(=O)n(C)c1=O (stereo not given) the results were tim10-1 inh 54*, NALP1 inh active, tim23-1 inh 82*, NLRP3 yeast inh 64*, TIM10 inh 46*, NALP3 yeast conf 44, Casp1 ASC ctr 56*, NALP3 retest 33, tim10-1 conf 60*, tim10 confirm 52* and tim23-1 conf 82*.
Cc1cc(C)c2c(=O)n(CC(=O)Nc3cccc(F)c3)sc2n1 was read as tim10-1 inh 5, NALP1 inh 15, tim23-1 inh 15, NLRP3 yeast inh 10 and TIM10 inh 4.
`Cc1ccc(Nc2cc(C)nn2-c2nc(C)cc(=O)[nH]2)cc1` gave tim10-1 inh 63*, NALP1 inh 9, tim23-1 inh 68*, NLRP3 yeast inh 76*, TIM10 inh 76*, NALP3 yeast conf 81*, Casp1 ASC ctr 97*, NALP3 retest 93*, tim10-1 conf 47*, tim10 confirm -17 and tim23-1 conf 52*.
Screening c1ccc(-c2ccc(-c3nc(-c4ccccn4)no3)cc2)cc1 returned tim10-1 inh 46*, NALP1 inh 15, tim23-1 inh 54*, NLRP3 yeast inh 53*, TIM10 inh 29, NALP3 yeast conf 50*, Casp1 ASC ctr 47, NALP3 retest 37, tim10-1 conf 49* and tim23-1 conf 74*.
`COc1ccc2c(=O)c(-c3nc(C)cs3)coc2c1` gave tim10-1 inh 43*, tim23-1 inh 52*, NLRP3 yeast inh 77*, TIM10 inh 64*, NALP3 yeast conf 54*, Casp1 ASC ctr 68*, NALP3 retest 66*, tim10-1 conf 33*, tim10 confirm -39 and tim23-1 conf 65*.
Cc1ccccc1C(=O)c1cccn1CC(=O)NCc1ccc2c(c1)OCO2 was read as tim10-1 inh 26, NALP1 inh 6, tim23-1 inh 20, NLRP3 yeast inh 9 and TIM10 inh 11.
`CCCC1CCC(c2ccc(C(=O)NN)cc2)CC1` (stereo not given) gave tim10-1 inh 32, NALP1 inh 2, tim23-1 inh 55*, NLRP3 yeast inh 51*, TIM10 inh 47*, NALP3 yeast conf 35, tim10 confirm 32* and tim23-1 conf 18.
`O=C(NC1=NCCS1)c1sc2ccccc2c1Cl` gave tim10-1 inh 36, NALP1 inh 29, tim23-1 inh 73*, NLRP3 yeast inh 52*, TIM10 inh 46*, NALP3 yeast conf 63*, tim10 confirm 37* and tim23-1 conf 80*.
`COC1=C(OC)C(=O)C(CCCCCCCCCCO)=C(C)C1=O` gave NALP1 inh 22.
For O=C(CCN1CCC(c2cccs2)=N1)c1cccs1 the results were tim10-1 inh 41*, NALP1 inh -4, tim23-1 inh 63*, NLRP3 yeast inh 90*, TIM10 inh 63*, NALP3 yeast conf 90*, Casp1 ASC ctr 96*, NALP3 retest 87*, tim10-1 conf 30, tim10 confirm 69* and tim23-1 conf 84*.
COc1ccccc1-c1cc(SC)c(C#N)c(=O)o1 was read as tim10-1 inh 38, NALP1 inh 24, tim23-1 inh 36, NLRP3 yeast inh -5 and TIM10 inh 30.
CCOC(=O)c1ccc(NS(=O)(=O)c2ccc(Cl)nc2)cc1 was read as tim10-1 inh 4, NALP1 inh 2, tim23-1 inh 13, NLRP3 yeast inh 15 and TIM10 inh 16.

From PubChem BioAssay
